# Measurements as given in PubChem BioAssay (NCATS).
# Values joined by “and” are separate entries in the source; they are usually repeats but may differ in a detail not shown here. Equal values may be shown once. Records with an inconclusive call do not appear. Active and inactive are the calls of the source. Unless noted, calls come from the whole dose curve; as a rule, active = well fitted curve in the direction sought with a large enough effect; inconclusive = small, poorly fitted or top-dose-only effect, or another doubt; inactive = no such curve, though single readings can be large; an effect the other way counts as inactive or inconclusive.
# Key:
# [1] = qHTS Assay for Identification of Small Molecule Agonists for NFkB Signaling Pathway. (AID 624478);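 note: compounds tested together with TNF alpha at its EC50 of 10 pM; 0% is about no effect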
# Method in brief: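 ME-180 cervical carcinoma, stable NFkB-RE beta-lactamase reporter; 1000 cells/well, overnight attachment; cpd + TNF alpha 10 pM final, 5 h 37 C; LiveBLAzer 2 h RT; FRET 460/530 nm, ex 405 nm.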
# [2] = qHTS Assay for Identification of Small Molecule Antagonists for NFkB Signaling Pathway. (AID 624479; calls by dose curve;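 note: pathway stimulated with TNF alpha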; note: potency is the fitted concentration of half-maximal effect)
# [3] = Cell Proliferation Assay against the TMD8 Cell Line (AID 651645); settings: TMD8 DLBCL cell line proliferation/viability; at 46.1 µM (top of the series) unless noted;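 note: cells exposed to compound for 48 h before reading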
# Method in brief: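 Viability by CellTiter-Glo after 48 h compound exposure of 500 log-phase TMD8 cells per well (RPMI, 5% FBS). Percent activity scaled between DMSO (100%) and 9.2 uM final bortezomib (0%).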
# [4] = Cell Proliferation Assay against the HBL1 Cell Line (AID 651646); settings: HBL1 DLBCL cells; at 46.1 µM (top of the series) unless noted;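 note: cells exposed to compound for 48 h before reading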
# Method in brief: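 Luminescent ATP read-out (CellTiter-Glo) after 48 h compound exposure of HBL1 cells at 37 °C; percent activity was scaled between DMSO as 100% and 9.2 uM bortezomib (final) as 0%.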
# [5] = Cell Proliferation Assay against the TMD8 Cell Line (Caspase readout at 16 hrs) (AID 651712); note: potency is the fitted concentration of half-maximal effect
# Method in brief: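 Apoptotic response of TMD8 cells was judged from caspase 3/7 activation following a 16 hour compound incubation at 37 °C. Luminescent signal was converted to percent activity, with DMSO set as 0% and 9.2 uM final bortezomib as 100%.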
# [6] = Cell Proliferation Assay against the TMD8 Cell Line (Caspase readout at 8 hrs) (AID 651713); note: potency is the fitted concentration of half-maximal effect
# Method in brief: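 Seed log-phase TMD8 cells, add compound by pin tool, incubate 8 h at 37C under 5% CO2, equilibrate to room temperature, add Caspase-Glo, wait 15 min, read luminescence; percent activity uses DMSO and 9.2 uM bortezomib controls.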
# [7] = Cytotoxicity counterscreen for NFkB agonists and antagonists (AID 624476);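 note: cells exposed to compound for 48 hours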; note: potency is the fitted concentration of half-maximal effect
# [8] = qHTS assay for small molecule activators of the p53 signaling pathway (AID 651743; active = well fitted activation curve with a large enough effect in the signal ratio, not every such curve was filed as active; the % refers to the signal ratio; note: % of control where 0% means no effect); settings: HCT-116 p53RE-bla, beta-lactamase FRET ratio, 16 h; stronger effect = higher value
# Method in brief: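 Read-out is fluorescence intensity from the LiveBLAzer B/G FRET substrate, added for 2 hours at room temperature after HCT-116 p53RE-bla cells had been incubated with compounds for 16 hours at 37 C.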
# [9] = qHTS assay for small molecule activators of the nuclear factor-kappa B (NF-kB) signaling pathway (AID 651749; active = well fitted activation curve with a large enough effect in the signal ratio; the % refers to the signal ratio; note: % of control where 0% means no effect); settings: NF-kB-bla ME-180 cells, beta-lactamase FRET ratio, 16 h; stronger effect = higher value
# Method in brief: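 Readout: beta-lactamase reporter driven by an NF-kB response element, detected fluorescently as loss of FRET. Cells were the ME-180 line, treated 16 hr at 37C with pin-transferred compound.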
# [10] = qHTS assay for small molecule agonists of the antioxidant response element (ARE) signaling pathway (AID 651741; active = well fitted activation curve with a large enough effect in the signal ratio; the % refers to the signal ratio; note: potency is the fitted concentration of half-maximal effect; for activation: % of control where 0% means no effect)
# Method in brief: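 Quantitative HTS in HepG2 cells stably expressing an ARE-beta-lactamase reporter; 16 h compound exposure at 37 C, followed by 2 h room-temperature incubation with LiveBLAzer B/G FRET substrate and fluorescence measurement.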
# [11] = qHTS assay for small molecule disruptors of the mitochondrial membrane potential - 1 hr assay (AID 651754; calls by dose curve; note: potency is the fitted concentration of half-maximal effect; nearly all actives have a fitted effect of over 35% in size)
# Method in brief: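 HepG2, 2,000 cells/well, overnight attachment; cpd or DMSO 1 hr, 37C/5% CO2; Mito-MPS dye 30 min, 37C; fluorescence monomer (490/535) and aggregate (540/590).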
# [12] = qHTS assay for small molecule disruptors of the mitochondrial membrane potential - 5 hr assay (AID 651755; calls by dose curve; note: potency is the fitted concentration of half-maximal effect; nearly all actives have a fitted effect of over 40% in size)
# Method in brief: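 HepG2, 2,000 cells/well, overnight attach; cpd or DMSO 5 hr, 37C/5% CO2; Mito-MPS 30 min 37C; fluor 490/535 + 540/590 nm.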
# [13] = biological target: Tumor necrosis factor (Homo sapiens) (UniProt P01375); experiment: qHTS assay to identify small molecules that stimulate Tumor Necrosis Factor-alpha (TNF-alpha) secretion (AID 651757; active = well fitted curve in the direction sought with a large enough effect in the signal ratio; the % refers to the signal ratio; note: 0% is about no effect)
# Method in brief: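 Read-out is HTRF, a TR-FRET sandwich of cryptate- and XL665-labeled anti-TNF-alpha antibodies detecting cytokine secreted by THP-1 cells. Cells had been incubated with test compounds at 37 C for 17 hrs beforehand.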
# Sequence of Tumor necrosis factor (Homo sapiens) (P01375 whole entry, looked up): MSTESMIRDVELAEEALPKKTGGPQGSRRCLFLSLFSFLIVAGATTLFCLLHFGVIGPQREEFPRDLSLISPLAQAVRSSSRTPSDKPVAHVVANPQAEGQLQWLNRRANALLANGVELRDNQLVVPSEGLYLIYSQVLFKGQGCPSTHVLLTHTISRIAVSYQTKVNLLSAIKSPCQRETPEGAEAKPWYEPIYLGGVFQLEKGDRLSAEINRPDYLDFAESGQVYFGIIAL
structure (smiles),measurement,setting,value
Cc1ccc(F)c(NC(=O)Nc2ccc(-c3cccc4[nH]nc(N)c34)cc2)c1,outcome,[1],inactive
same,Potency,[2],1.49 µM (active)
same,viability (% of control),[3],4.9%
same,"viability, percent of control",[4],8.04%
same,Potency,[5],inactive
same,Potency,[6],inactive
COc1cc2ncnc(-n3nc(-c4ccccn4)nc3N)c2cc1OC,outcome,[1],inactive
same,Potency,[2],1.88 µM (active)
same,viability (% of control),[3],1.94%
same,"viability, percent of control",[4],17.1%
same,Potency,[5],16.6 µM (active)
same,Potency,[6],20.9 µM (active)
O=C(Nc1ccccc1-c1cn2c(CN3CCNCC3)csc2n1)c1cnc2ccccc2n1,outcome,[1],inactive
same,Potency,[2],inactive
same,viability (% of control),[3],2.49%
same,"viability, percent of control",[4],2.43%
same,Potency,[5],inactive
COc1cc(Nc2ncc(F)c(Nc3ccc4c(n3)NC(=O)C(C)(C)O4)n2)cc(OC)c1OC,Potency,[7],13.2 µM (active)
same,outcome,[1],inactive
same,viability (% of control),[3],17.5%
same,"viability, percent of control",[4],56.6%
same,Potency,[5],inactive
same,Potency,[6],inactive
COc1ccc(C2CC(c3ccccc3)=NN2c2ccc(S(N)(=O)=O)cc2)cc1 (stereo not given),outcome,[1],inactive
same,Potency,[2],inactive
same,viability (% of control),[3],13.6%
same,"viability, percent of control",[4],5.45%
CS(=O)c1ccc(-c2nc(-c3ccc(F)cc3)c(-c3ccncc3)[nH]2)cc1 (stereo not given),Potency,[7],inactive
same,outcome,[1],inactive
same,Potency,[2],inactive
same,Potency,[5],inactive
same,Potency,[6],inactive
CO[C@H]1C[C@@H]2CC[C@@H](C)[C@@](O)(O2)C(=O)C(=O)N2CCCC[C@@H]2C(=O)O[C@H]([C@H](C)C[C@@H]2CC[C@H](OCCO)[C@H](OC)C2)CC(=O)[C@H](C)C=C(C)[C@@H](O)[C@@H](OC)C(=O)[C@H](C)C[C@H](C)C=CC=CC=C1C,outcome,[1],inactive
same,viability (% of control),[3],-0.307%
same,"viability, percent of control",[4],9.54%
same,Potency,[5],inactive
c1ccc2c(-c3cnn4cc(-c5ccc(N6CCNCC6)cc5)cnc34)ccnc2c1,Potency,[2],18.8 µM (active)
same,viability (% of control),[3],0.905%
same,"viability, percent of control",[4],3.84%
O=C(O)c1cc(-c2ccccc2)nc2ccccc12,activation,[8],-1.06% (inactive)
same,activation,[9],-3.75% (inactive)
O=c1cc(-c2ccccc2)oc2cc(O)cc(O)c12,Potency,[10],10.9 µM (active)
same,activation,[8],22.8% (inactive)
same,activation,[9],-2.47% (inactive)
COc1cc(N2CCC(N3CCN(C)CC3)CC2)ccc1Nc1ncc(Cl)c(Nc2ccccc2S(=O)(=O)C(C)C)n1,Potency,[7],2.09 µM (active)
same,outcome,[1],inactive
same,Potency,[2],11.9 µM (active)
same,viability (% of control),[3],3.22%
same,"viability, percent of control",[4],3.91%
same,Potency,[6],23.5 µM (active)
O=C(O)c1cc(O)c2c(c1)C(=O)c1cccc(O)c1C2=O,activation,[9],1% (inactive)
same,Potency,[11],8.41 µM (active)
same,Potency,[12],5.31 µM (active)
O=c1cc(CN2CCOCC2)occ1OCCCCCSc1ccnc2cc(C(F)(F)F)ccc12,outcome,[1],inactive
same,viability (% of control),[3],6.87%
same,"viability, percent of control",[4],20.4%
O=C(O)CCC1CCC(c2cc(F)ccc2F)(S(=O)(=O)c2ccc(Cl)cc2)CC1 (stereo not given),Potency,[7],inactive
same,outcome,[1],inactive
same,Potency,[2],inactive
same,viability (% of control),[3],98.2%
same,"viability, percent of control",[4],95.2%
same,Potency,[5],inactive
same,Potency,[6],inactive
NC(CO)(CO)CCc1ccc(Sc2cccc(OCc3ccccc3)c2)cc1Cl,viability (% of control),[3],0.474%
same,"viability, percent of control",[4],1.28%
same,Potency,[5],inactive
CN1CCN(CCOc2cc(OC3CCOCC3)c3c(Nc4c(Cl)ccc5c4OCO5)ncnc3c2)CC1,outcome,[1],inactive
same,viability (% of control),[3],17.4%
same,"viability, percent of control",[4],19.4%
O=C1C(Cl)=C(NCCN2CCOCC2)C(=O)c2ncccc21,Potency,[7],2.35 µM (active)
same,outcome,[1],inactive
same,Potency,[2],2.11 µM (active)
same,viability (% of control),[3],3.41%
same,"viability, percent of control",[4],2.09%
same,Potency,[5],inactive
same,Potency,[6],inactive
CO[C@H]1C=CC=C(C)C(=O)NC2=CC(=O)C(NCCN(C)C)=C(C[C@@H](C)C[C@H](OC)[C@@H](O)[C@@H](C)C=C(C)[C@@H]1OC(N)=O)C2=O,outcome,[1],inactive
same,viability (% of control),[3],3.74%
same,"viability, percent of control",[4],4.29%
O=C(N[C@@H](c1ccccc1)[C@@H]1CCCCN1)c1cccc(C(F)(F)F)c1Cl,Potency,[7],inactive
same,outcome,[1],inactive
same,Potency,[2],inactive
same,viability (% of control),[3],74.3%
same,"viability, percent of control",[4],28.1%
same,Potency,[6],inactive
N#Cc1ccc(NC(=O)Nc2ccccc2Br)c2n[nH]nc12,Potency,[7],inactive
same,Potency,[2],inactive
same,viability (% of control),[3],12.8%
same,"viability, percent of control",[4],69.7%
same,Potency,[5],inactive
same,Potency,[6],inactive
O=c1cc(N2CCOCC2)oc2c(-c3cccc4c3sc3ccccc34)cccc12,Potency,[7],18.7 µM (active)
same,outcome,[1],inactive
same,Potency,[2],13.3 µM (active)
same,viability (% of control),[3],2.51%
same,"viability, percent of control",[4],2.43%
same,Potency,[6],20.9 µM (active)
CCOC(CN1C(=O)[C@](CC(=O)Nc2ccc(C)cc2)(NC(=O)Nc2ccc(C)cc2)c2ccccc21)OCC,outcome,[1],inactive
same,Potency,[2],18.8 µM (active)
same,viability (% of control),[3],16.8%
same,"viability, percent of control",[4],4.35%
O=c1c(O)c(-c2ccc(O)cc2)oc2cc(O)cc(O)c12,Potency,[10],21.7 µM (active)
same,activation,[8],2.31% (inactive) and 6.56% (inactive)
same,activation,[9],-2.22% (inactive) and -4.27% (inactive)
same,Potency,[11],5.31 µM (active)
same,Potency,[12],8.41 µM (active)
CCOc1ccc(Nc2nc(-c3c(C)nc4ccccn34)cs2)cc1,outcome,[1],inactive
same,viability (% of control),[3],5.58%
same,"viability, percent of control",[4],14.7%
same,Potency,[5],0.105 µM (active)
O=C(O)Cc1cccc2ccccc12,Potency,[10],inactive
same,activation,[8],-2.96% (inactive) and -4.77% (inactive)
same,activation,[9],-0.417% (inactive) and -0.959% (inactive)
same,outcome,[13],inactive
O=C(Nc1cc(Cl)cc2c1[nH]c1cnccc12)c1cccnc1,Potency,[7],inactive
same,outcome,[1],inactive
same,Potency,[2],18.8 µM (active)
same,viability (% of control),[3],1.73%
same,"viability, percent of control",[4],32.9%
same,Potency,[6],inactive
